Pin1 inhibitor – blocks the human prolyl isomerase Pin1; Potency, µM (series often up to 115 µM), for the others: at the highest dose activity, negative = inhibition, usual class: inhibitors; actives 0.009% (n = 390,000); AID 504891; Pin1 FP peptide displacement, HiFluor488, 10 min; Q13526; active = well fitted inhibition curve with a large enough effect in the polarisation, with a control signal flat, not every such curve was filed as active; inconclusive = small, poorly fitted or top-dose-only effect, or effect the other way, or a change in a side signal; inactive = no such curve, though single readings can be large or run the other way; the % refers to the polarisation; note: potency is the fitted concentration of half-maximal effect
Target sequence (Q13526 whole entry, looked up): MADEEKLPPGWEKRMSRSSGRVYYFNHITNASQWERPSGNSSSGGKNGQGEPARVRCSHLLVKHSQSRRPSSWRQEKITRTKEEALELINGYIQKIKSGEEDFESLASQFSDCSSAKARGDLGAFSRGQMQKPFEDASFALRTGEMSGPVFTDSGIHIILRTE
Tb PGK inh – T. brucei PGK inhibition. PGK/GAPDH coupled, Kinase-Glo luminescence, 60 min. Potency, µM (highest dose often 57.5 µM), for the others: at the highest dose activity change, negative = inhibition, hits mostly inhibitors. actives 0.043% (n = 380,000); note: potency is the fitted concentration of half-maximal effect; nearly all actives have a fitted effect of over 60% in size
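Luminescent ATP detection (Kinase-Glo Plus) follows a 60-minute room-temperature incubation, with wells lacking PGK as controls. Buffer: 100 mM TEA (pH 7.6), 5 mM MgCl2, 0.01% Tween-20. Coupling enzyme GAPDH (100 nM final) supplies unstable 1,3-BPG in-well.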
PI4K2A block – PI4K2A (human) kinase inhibition | AID 1346378 | purified PI4K2A, ADP-Glo luminescence, 1 h; stronger effect = lower value | Q9BTU6 | activity change, negative = inhibition, % at 76.9 µM | actives 0.13% (n = 420,000); in the data active = activity change below about -50%; inconclusive = mostly about -30% to -49%;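 note: -100% = wells without enzyme as full effect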
Target sequence (Q9BTU6 whole entry, looked up): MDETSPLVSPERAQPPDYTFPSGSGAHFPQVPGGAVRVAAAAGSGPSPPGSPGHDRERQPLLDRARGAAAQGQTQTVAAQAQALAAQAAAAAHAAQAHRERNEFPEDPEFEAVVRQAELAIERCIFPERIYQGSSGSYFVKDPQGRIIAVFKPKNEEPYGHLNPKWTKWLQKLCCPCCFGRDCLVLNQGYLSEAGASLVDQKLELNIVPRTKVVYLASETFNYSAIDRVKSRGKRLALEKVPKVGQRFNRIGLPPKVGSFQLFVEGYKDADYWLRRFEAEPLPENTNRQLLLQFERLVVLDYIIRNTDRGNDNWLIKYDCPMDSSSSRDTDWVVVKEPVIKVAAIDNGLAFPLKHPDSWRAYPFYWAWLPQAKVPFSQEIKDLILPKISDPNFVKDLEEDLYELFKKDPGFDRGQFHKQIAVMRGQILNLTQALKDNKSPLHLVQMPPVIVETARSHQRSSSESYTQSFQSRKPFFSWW
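In this quantitative HTS, ADP production by PI4K2A was quantified luminescently after 1 h at ambient temperature; 100 microM adenosine served as plate-quality control.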
PI5P4Ka inh – PI5P4K alpha (human) kinase inhibition. P48426. PI5P4Kalpha enzyme, ADP-Glo luminescence, 60 min; stronger effect = lower value. max response, %. actives 1.2% (n = 330,000). AID 652105; active = max response of -50% or lower; inconclusive = between -30% and -50%; inactive = -30% or higher; note: value at the top dose of about 77 µM
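ADP-Glo luminescence end-point after a 60 min room-temperature kinase reaction. PI5P4Kalpha and substrate in HEPES pH 7.4 buffer with EGTA, 0.1% CHAPS and 5% DMSO; ATP at 5 microM final.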
ADP-Glo counter – interferes with ADP-Glo detection without enzyme present | Potency, µM (top dose mostly 76.9 µM), inactives show at the highest dose activity change, negative = inhibition, hits mostly inhibitors | 1,100 tested, under 10 active | shares compounds with PI5P4Ka inh | ADP-Glo detection counter-screen, luciferase luminescence, no enzyme | AID 743285
Active calls of the source: *. Shown is part of a subset that was picked to be rich in hits. Unless noted, calls come from the whole dose curve; as a rule, active = well fitted curve in the direction sought with a large enough effect; inconclusive = small, poorly fitted or top-dose-only effect, or another doubt; inactive = no such curve, though single readings can be large; an effect the other way counts as inactive or inconclusive. Unless noted, % is set by controls: 0 for no effect and ±100 for the full control effect.

What do the screens show for `O=C(Nc1ccc(-c2nc3ncccc3o2)cc1)c1ccco1`?
Pin1 inhibitor: inconclusive; Tb PGK inh: -3.7%; PI4K2A block: -7.8; PI5P4Ka inh: -53.0*; ADP-Glo counter: 4.9%

What do the screens show for `O=C(N/N=C/c1ccc(-c2cccc([N+](=O)[O-])c2)o1)c1cccs1`?
Pin1 inhibitor: 1.3%; Tb PGK inh: 3.7%; PI4K2A block: 2.2; PI5P4Ka inh: -6.7

What do the screens show for `O=C(CCCN1C(=O)/C(=C/c2ccco2)SC1=S)Nc1ccccc1C(=O)O`?
Pin1 inhibitor: inconclusive; Tb PGK inh: -28.3%; PI4K2A block: -2.2; PI5P4Ka inh: -81.7*

What do the screens show for `COc1cc(Cn2c3ccc(NC(=O)CCc4ccccc4)cc3c(=O)n2C)ccc1F`?
PI4K2A block: -3.2; PI5P4Ka inh: -64.0*; ADP-Glo counter: -2.4%

Results for CCCN(C(=O)c1cccc(-n2cccc2)c1)c1c(N)n(Cc2ccccc2)c(=O)[nH]c1=O ?
Pin1 inhibitor: -8.6%; Tb PGK inh: inconclusive; PI4K2A block: -16.5; PI5P4Ka inh: -88.2*; ADP-Glo counter: -8.2%

What do the screens show for `O=C(COc1ccc(Cl)cc1Cl)Nc1ccc(C(=O)Nc2ccccc2C(=O)O)cc1`?
Tb PGK inh: -13.9%; PI4K2A block: -4.8; PI5P4Ka inh: -56.9*

How did COc1ccc2c([N+](=O)[O-])c(Cl)[nH]c2c1 do in these assays?
Pin1 inhibitor: inconclusive; Tb PGK inh: inconclusive; PI4K2A block: -17.3; PI5P4Ka inh: -56.7*; ADP-Glo counter: 0.0%

What do the screens show for `CNC(=S)N/N=C/c1ccc(-c2ccc(C(=O)O)cc2)o1`?
Pin1 inhibitor: 1.0%; Tb PGK inh: inconclusive; PI4K2A block: -26.0; PI5P4Ka inh: -61.7*

What do the screens show for `CCC(C)(CCN1CCOCC1)N(Cc1cc2ccccc2n(C)c1=O)C(=O)C1CCCCC1` (centres undefined)?
Pin1 inhibitor: 0.8%

What do the screens show for `COc1cc(Cl)c(C)cc1NC(=O)CSCC#N`?
Pin1 inhibitor: -0.6%; Tb PGK inh: -7.4%; PI4K2A block: -2.0

Results for CCn1cnc2c(Nc3ccc(CCC(=O)N=C(N)N)cc3)nc(C#N)nc21 ?
Pin1 inhibitor: 6.7%

Results for O=c1c2c3c(sc2nnn1CCCCOc1ccc(Cl)cc1)CCCC3 ?
Pin1 inhibitor: 25.9%; PI4K2A block: 0.2

What do the screens show for `Cc1ccc(NS(=O)(=O)c2ccc3c(c2)CCN(C(=O)C(F)(F)F)C3)cc1C`?
Pin1 inhibitor: 0.7%

How did O=C(O)c1ccc(-c2nc(-c3ccccc3Cl)cs2)cc1 do in these assays?
Pin1 inhibitor: -1.5%; Tb PGK inh: -5.4%; PI4K2A block: -7.8; PI5P4Ka inh: -65.4*; ADP-Glo counter: 2.0%

What do the screens show for `CCCCC(=O)N(Cc1ccc2c(c1)OCO2)Cc1nc2ccccc2c(=O)[nH]1`?
Pin1 inhibitor: -0.6%; Tb PGK inh: 6.3%; PI4K2A block: -19.7; PI5P4Ka inh: -53.5*; ADP-Glo counter: -10.0%

Results for CCc1ccc(/C=C2/SC(=S)NC2=O)cc1 ?
PI4K2A block: 0.0

Results for Nc1cccnc1Sc1ccc(Cl)cc1 ?
Pin1 inhibitor: -0.8%; Tb PGK inh: -8.9%; PI4K2A block: 6.1; PI5P4Ka inh: 0.1

Results for c1ccc(CNCc2nnc(-c3cc4ccccc4[nH]3)s2)cc1 ?
Pin1 inhibitor: -1.9%

How did O=C(CSc1nc2c(cnn2-c2cccc(Cl)c2)c(=O)[nH]1)NCC1CCCO1 (centres undefined) do in these assays?
Pin1 inhibitor: 1.9%; Tb PGK inh: 0.8%; PI4K2A block: -2.2; ADP-Glo counter: -6.0%

Results for Cc1ccc(-c2csc3ncnc(NCCC(=O)O)c23)cc1C ?
Pin1 inhibitor: 6.1%; Tb PGK inh: inactive; PI4K2A block: -0.8; ADP-Glo counter: -2.3%

How did COc1ccc(/C=N/Nc2nc(C(=O)O)cs2)cc1 do in these assays?
Pin1 inhibitor: -16.4%; Tb PGK inh: -17.8%; PI4K2A block: 1.3; PI5P4Ka inh: -63.4*

What do the screens show for `CC(=O)OCC(=O)[C@@]12N=C(C)O[C@@H]1C[C@H]1[C@@H]3CCC4=CC(=O)C=C[C@]4(C)[C@H]3[C@@H](O)C[C@@]12C`?
PI4K2A block: 4.1

How did COc1ccc(C(=O)NCCSc2ccccc2)cc1OC do in these assays?
Pin1 inhibitor: 0.0%; Tb PGK inh: 8.3%; PI4K2A block: -19.5; PI5P4Ka inh: -87.2*; ADP-Glo counter: -11.7%

How did CCc1nn2c(=O)cc(N3C(C)CNCC3C)nc2s1 (centres undefined) do in these assays?
Pin1 inhibitor: 5.8%

How did CC(=O)Nc1cccc(-c2ccnc3c2CC(C(=O)NCc2ccco2)O3)c1 (centres undefined) do in these assays?
PI4K2A block: -1.3; PI5P4Ka inh: -50.1*; ADP-Glo counter: 4.9%

What do the screens show for `COc1cccc(/C=N/Nc2ccc(S(=O)(=O)O)cc2)c1O`?
Pin1 inhibitor: -5.3%; Tb PGK inh: -8.9%; PI4K2A block: -0.1

How did CC(C)NC(=O)c1ccc2c3n(nc2c1)-c1ccccc1CO3 do in these assays?
Pin1 inhibitor: 0.8%; Tb PGK inh: inconclusive; PI4K2A block: -62.6*; PI5P4Ka inh: -51.8*; ADP-Glo counter: inconclusive

How did COc1ccc2c(c1O)-c1ccccc1CCN(C)C2 do in these assays?
Pin1 inhibitor: -6.1%; Tb PGK inh: 5.3%; PI4K2A block: 3.3; PI5P4Ka inh: 9.6

How did NC(=O)c1c(NC(=O)CN2CCN(S(=O)(=O)c3ccccc3)CC2)sc2c1CCC2 do in these assays?
Pin1 inhibitor: inconclusive; Tb PGK inh: 2.0%; PI4K2A block: -15.5; PI5P4Ka inh: -64.7*; ADP-Glo counter: -0.3%

How did CCn1c(=S)[nH]c2scc(-c3cccs3)c2c1=O do in these assays?
Pin1 inhibitor: 1.5%; Tb PGK inh: 7.0%; PI4K2A block: -5.9; PI5P4Ka inh: -53.4*; ADP-Glo counter: 3.5%

How did CC(C)(C)OC(=O)Cc1nnc(-c2nc3ccccc3[nH]2)s1 do in these assays?
Pin1 inhibitor: 8.9%

Assay outcomes (PubChem BioAssay)
